These results are taken from PubChem BioAssay (NCI).

Holding throughout (assay): NCI-60 one-dose screen, 48 h (100 = growth as untreated, 0 = no growth, -100 = all killed)
Common to all, as to settings: 10 µM unless noted

In test [1] the test system is DU-145 prostate.
Test [2] concerns K-562 leukemia.
Test [3] relates to MALME-3M melanoma.
For test [4], the system named is MDA-MB-231 breast.
The subject of test [5] is RXF 393 renal.
Test [6] concerns SF-268 CNS.
The test system of test [7] is SF-295 CNS.
Test [8] concerns SF-539 CNS.
Test [9] has as its system UACC-257 melanoma.
Test [10] concerns M14 melanoma.
In test [11] the test system is HCT-15 colon.
In test [12] the test system is HT29 colon.
In test [13] the test system is SNB-75 CNS.
The subject of test [14] is SNB-19 CNS.
Test [15] relates to U251 CNS.
Test [16] has as its system PC-3 prostate.
The subject of test [17] is SK-MEL-5 melanoma.
Test [18] concerns UACC-62 melanoma.
In test [19] the test system is LOX IMVI melanoma.
Test [20] has as its system SK-MEL-28 melanoma.

This is part of a sample that, as a whole, favours compounds with a hit. Of some 83,000 tested, about 20% had one in any assay.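 Results are percent growth after 48 hours of single-concentration exposure. 100 means growth as in untreated cells, lower positive values show inhibition; negative values down to -100 show cell death.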 A number with no mark means an inactive call. The source made the active and inactive calls. The calls were made as follows: active = growth percent below 10; inactive = the rest.

Regarding `Cc1[nH]c(-c2nc3ccccc3[nH]2)c(C)c1C(=O)N1CCc2sccc2C1`, the growth in test [1] is 102%; in test [2] it was 82.9%; in test [3], 85.9%; in test [4] it was 85.9%; in [5], 101%; in test [6], 97.3%. Besides, the growth was 100% in test [7]; 87.5% in [8]; 96.9% in test [9]; 94.6% in [10]; 90% in test [11]; 96% in [12]. Also, the growth in test [13] is 78.6%; in test [14] it was 89.4%; in test [15], 97.9%; in test [16] it was 87.3%; in [17], 88.8%; in test [18] it was 87.8%. In addition, the growth in test [19] is 93.3%; in [20], 94.5%.
As to `CCCCN1CCN(c2ccc3nc(-c4ccc5nc(-c6cc(OC)c(OC)c(OC)c6)[nH]c5c4)[nH]c3c2)CC1`, the growth in test [1] was 91.6%; in [2], 30.8%; in [3] it was 21.1%; in [4], 78.9%; in [5], -43.4% (active); in test [6], 71.8%. Further, the growth is 58.6% in [7]; 61.1% in test [8]; 87.9% in [9]; 59% in test [10]; 99.2% in test [11]; 56% in [12]. Besides, the growth in test [13] was 38.7%; in [14] it was 71.9%; in [15], 56.3%; in test [16], 57.4%; in test [17], 44.8%; in test [18] it was 39.5%. For the same compound, the growth in [19] was 40.7%; in test [20], 66.3%.
For the compound `C[C@@H](C[C@H](CCOCc1cccnc1)c1ccccc1)c1cc2ccccc2o1`, the growth in test [1] was 98.7%; in test [2], 81.5%; in test [3], 95.5%; in test [4] it was 98.1%; in test [5] it was 92.8%; in [6], 89.3%. In addition, the growth in test [7] was 97.6%; in [8], 98.8%; in test [9], 94%; in test [10], 92.8%; in [11], 91.1%; in test [12], 78.1%. Also, the growth was 85.6% in test [13]; 94.2% in [14]; 93.6% in test [15]; 75.6% in test [16]; 98.4% in [17]; 81.2% in test [18]. Further, the results for the growth in test [19] and in test [20] were 95.8% and 102%, respectively.
For `C=CC(=O)Nc1cccc(C)c1Nc1cc(-c2cccnc2Cc2c(C)c(OC)cc(OC)c2C)ncn1`, the growth in [1] was 11.4%; in test [2] it was -11.1% (active); in [3], 66.1%; in test [4], 21.4%; in test [5], -0.169% (active); in [6] it was 6.81% (active). Besides, the growth was 43% in [7]; 3.02% (active) in test [8]; 21.4% in test [9]; 53.4% in test [10]; 42.3% in test [11]; 5.04% (active) in test [12]. Also, the growth in test [13] is 23.9%; in test [14], 23.3%; in test [15], -16.1% (active); in [16] it was 8.05% (active); in test [17], 57.9%; in test [18] it was 38%. Moreover, the values for the growth in test [19] and in [20] were 13.9% and 44.3%, respectively.
Regarding `C=CCN1C(=O)[C@]2(SC1=S)[C@H](c1cccc(Cl)c1)CN(C)[C@]21C(=O)NC2C=CC(Cl)=C[C@H]21` (stereo not given in full), the growth in test [1] was 48.8%; in [2] it was 22.9%; in [3], 35.7%; in test [4] it was 26.8%; in test [5], 35.4%; in test [6], 52.9%. The growth in [7] is 32.1%; in test [8] it was 81.1%; in test [9], 26.5%; in test [10], 29.9%; in test [11], 27%; in test [12], 27.9%. Besides, the growth in test [13] is 44.4%; in test [14] it was 59.9%; in test [15] it was 67.8%; in test [16], 7.5% (active); in [17], 42%; in [18], 36.1%. Moreover, the growth in [19] was 13.3%; in [20] it was 64.1%.
Regarding `N=C(N)c1ccc(-c2ccc(-c3ccc(Cl)cc3Cl)o2)nc1`, the growth in test [1] is 24.1%; in [2], 1.13% (active); in [3], 90%; in [4], -38% (active); in [5] it was 64.4%; in test [6], 80.1%. In addition, the growth is -62.8% (active) in test [7]; 42.6% in test [8]; 91.4% in [9]; 70.2% in test [10]; 2.86% (active) in [11]; -23.8% (active) in test [12]. Moreover, the growth was -20% (active) in test [13]; 48.6% in [14]; -37.3% (active) in test [15]; 56.2% in test [16]; 87% in test [17]; 101% in test [18]. The values for the growth in test [19] and in [20] were -82.6% (active) and 80.9%, respectively.
Turning to `Cc1[nH]c(-c2nc3ccccc3[nH]2)c(C)c1C(=O)N1CCOCC1`, the growth in test [1] is 107%; in test [2], 106%; in test [3], 95.7%; in test [4] it was 83.7%; in test [5] it was 93.6%; in [6], 99.5%. Further, the growth was 96% in test [7]; 96.2% in test [8]; 94.1% in [9]; 95% in test [10]; 95.5% in test [11]; 98.3% in test [12]. Further, the growth was 87.8% in test [13]; 88.7% in test [14]; 100% in test [15]; 98.8% in [16]; 98.8% in test [17]; 90% in test [18]. The growth was 97.4% in [19] and 105% in test [20].
